This is an account of results in PubChem BioAssay (NCATS).

“And” between values parts separate entries of the source, which are not always exact repeats. Identical values can stand only once. Results filed as inconclusive are left out. The source holds several records for some structures; these can differ, active in one and inactive in another. The source made the active and inactive calls. The call rests on the fitted dose curve; in most records, active means well fitted inhibition curve with a large enough effect; inconclusive means small, poorly fitted or top-dose-only effect; inactive means no such curve, though single readings can be large or run the other way.
Potency means the concentration at half of the fitted maximal effect.

The assay is described as follows: Primary qHTS for inhibitors of nuclear receptor binding SET domain protein 2 (NSD2) in an RCH-ACV wild type WT cells (2C) (AID 1645877). Further: nearly all actives have a fitted effect of over 70% in size. As to conditions: RCH-ACV (leukaemia line) NSD2 WT (2C) viability, CellTiter-Glo, 72 h; series mostly up to 44.9 µM. Background: qHTS replaces the single test concentration by a dilution series.
Take `N#CC(c1ccnc(NCCc2cccnc2)n1)c1nc2ccccc2s1` (stereo not drawn): the Potency was 14.8 µM (active).
As for `Clc1ccc(C2(c3ccc(-c4cn[nH]c4)cc3)CCNCC2)cc1`, the figure is 1.83 µM (active) and 2.35 µM (active); as for `c1ccc(-c2oc3ncnc(NC[C@@H]4CCCO4)c3c2-c2ccccc2)cc1`, “inactive and 18.3 µM (active)”.
Take `CC(C)(F)C[C@H](N[C@@H](c1ccc(-c2ccc(S(C)(=O)=O)cc2)cc1)C(F)(F)F)C(=O)NC1(C#N)CC1`: the Potency result is “inactive”.
For the compound `CN1CCN2c3ncccc3Cc3ccccc3C2C1` (stereo not drawn), the Potency result was “inactive”.
For the compound `CN1CCc2c(n(Cc3ccc(C(=O)NO)cc3)c3ccccc23)C1`, the Potency is 14.5 µM (active) and 18.6 µM (active).
On to `O=c1cc(-c2ccc(O)c(O)c2)oc2cc(O)cc(O)c12`, for which the Potency was 9.34 µM (active).
In the case of `CNC(=O)c1c(-c2ccc(F)cc2)oc2cc(N(CCO)S(C)(=O)=O)c(C3CC3)cc12`, the Potency result was “inactive”.
Then `CNC(=O)c1ccc2c(C(=Nc3cccc(CN(C)C)c3)c3ccccc3)c(O)[nH]c2c1`, with 16.6 µM (active); and `CC[C@H](C)C(=O)O[C@H]1C[C@H](O)C=C2C=C[C@H](C)[C@H](CC[C@@H](O)C[C@@H](O)CC(=O)O)[C@H]21`, with “inactive”.
For `NS(=O)(=O)c1ccc(Nc2nc(OCC3CCCCC3)c3[nH]cnc3n2)cc1`, the Potency was 13.2 µM (active).
As to `c1cc(OCCN2CCCCC2)cc(-c2n[nH]c3ccc(-c4ncn[nH]4)cc23)c1`, the Potency is 13.2 µM (active).
Take `CN1c2ccccc2C(=O)N2CCc3c([nH]c4ccccc34)C21` (stereo not drawn): the Potency was 1.32 µM (active).
